Pf Dd2 inh: blocks in vitro growth of P. falciparum Dd2 | P. falciparum Dd2 growth, SYBR Green, 72 h | Potency, µM (doses to about 28.9 µM), without a hit: at the top dose activity, negative = inhibition, actives largely listed as inhibitors | 120,000 tested, 4.3% active | AID 1347417; active = well fitted inhibition curve with a large enough effect;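 also: plate controls were DMSO vehicle for no effect and reference drug for full effect; nearly all actives have a fitted effect of over 65% in size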
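Readout: SYBR Green fluorescence, 485 nm excitation, 535 nm emission, after ~16 h lysis at 37C. Before that, Dd2-infected red cells (2.5% hematocrit) grew 72 h with compound, 29 uM top final concentration.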
Starred values were filed as active, the others as inactive; i = inactive; [ ] = remark or other dose. This is one part of a sample in which hits are shown more often than they occur. Potency is read from the fitted curve at half-maximal effect.

SMILES | Pf Dd2 inh
O=C1[C@@H]2C[C@@H](CN2C(=O)c2ccccc2)Oc2ccccc2N1CC1CC1 | 5%[44.1 µM]
COc1cc(NC(=O)C2CCc3sc(C(=O)N4CCOCC4)cc3C2)cc(OC)c1 (centres undefined) | i
COc1cccc(-c2cc(C3CCN(C(=O)Nc4ccccc4F)CC3)[nH]n2)c1 | -4%
CN(C(=O)c1ccccc1F)C1CCCc2ccccc21 (centres undefined) | i
CCOc1ccc(OCC)c(NC(=O)C2CCCN(S(=O)(=O)c3cc(Br)cc4c3N(C(=O)CC)CC4)C2)c1 (centres undefined) | 7.9µM*
CCOc1ccc(NC(=O)c2cnn3c2NC(c2cccc(OC)c2)=CC3c2ccccc2)cc1 (centres undefined) | 1.4µM*
COC(=O)c1ccc(OCC2c3cc(OC)c(OC)cc3CCN2C(=O)Cc2ccc(OC)c(OC)c2)cc1 (centres undefined) | 11µM*
O=C(NC1CC1)[C@@H]1CN(Cc2cc(F)c(F)cc2F)C[C@H]1CO | -22%
COc1ccc(-c2ccc3nnc(CNC(=O)c4ccccc4F)n3n2)cc1 | i
CCN1CCN(c2cc(C)c3cc(NC(=O)c4ccc(OC)c(OC)c4)ccc3n2)CC1 | 2.8µM*
CCOCC(=O)N1CCC(Cc2ccc(C(=O)N(C)C)cc2)CC1 | -15%
CC(C)CC(=O)NC[C@@H]1C[C@H](F)CN1C(=O)CCCc1cccs1 | -17%
CCc1ccc(S(=O)(=O)c2nnn3c2nc(Nc2ccc(F)cc2)c2cc(Cl)ccc23)cc1 | 1.3µM*
CN(C)c1cc(N2CCCC(NC(=O)c3ccccn3)C2)ncn1 (centres undefined) | 47%[5.79 µM]
O=C(c1ccc(=O)[nH]c1)N1CCCC(CCc2cccc(C(F)(F)F)c2)C1 (centres undefined) | -14%
Cc1ccc(NC(=O)Cn2c(=O)n(Cc3ccco3)c(=O)c3ccccc32)c(C)c1 | -2%
Cc1ccc(S(=O)(=O)Nc2nc3n(n2)C(c2ccc(F)cc2)C=C(c2ccccc2)N3)cc1 (centres undefined) | -30%
CC(=O)Nc1cccc(C(=O)NCCn2ccn3nc(-c4ccc(C)cc4C)cc3c2=O)c1 | 5.6µM*
O=C([C@@H]1C[C@H](Oc2ccccc2)CN1C(=O)c1ccc2ccccc2n1)N1CCOCC1 | 2%
O=C(NCCCn1ccnc1)c1ccc(C2CCCNC2)cc1 (centres undefined) | 12%
C#CCNC(=O)[C@@H]1Cc2c[nH]c3cccc(c23)[C@H](CC(C)C)N1 | i
O=C1OCC2(CCN([S+](=O)([O-])c3ccccc3F)C2)N1CCN1CCOCC1 (centres undefined) | i
CNc1ccc(C)cc1C(=O)NC(C(=O)O)c1c(C)n[nH]c1C (centres undefined) | 26%
Cn1ncc(N2CCC(NC(=O)CC3CCCC3)CC2)cc1=O | -11%
COc1nc2c(cc1CNC(=O)CN1CCOCC1)C(=O)N(C1CCCC1)C2 | -7%
SMILES | Pf Dd2 inh
CC1(C)[C@H]2CC[C@@H](CNC(=O)c3ccccc3)[C@@H]1C2 | -12%[44.1 µM]
CCN(Cc1nc(C)no1)C(=O)c1cc(COc2ccccc2F)[nH]n1 | -11%
C=CCC1(C(=O)O)CCCN(Cc2cc3c(cc2OC)OCO3)C1 (centres undefined) | -12%
Cc1ccsc1CN1CCCCCCNC(=O)[C@@H]2CCC[C@@H]21 | 8.9µM*
COCCC(=O)NC[C@@H]1C=C(C)[C@H](CC(=O)N(C)Cc2cccnc2)C[C@H]1C(C)C | 3%[44.1 µM]
Cc1ccc(/C=C/c2onc(C)c2S(=O)(=O)N2CCC(C(=O)Nc3ccc(OC(F)(F)F)cc3)CC2)cc1 | 62%
C#CCNC(=O)[C@H]1C[C@@H](O)[C@H](O)[C@@H]2N=C(Nc3cccc(C(F)(F)F)c3)S[C@@H]21 | i
Cc1ccc(C)c(NC(=O)N2CCCC(c3noc(COc4ccccc4F)n3)C2)c1 (centres undefined) | i
CC1Cc2cc(S(=O)(=O)NCc3ccccc3)ccc2N1C(=O)C1CCC1 (centres undefined) | 3.5µM*
O=C(CN1CC2CC(C1)[C@H]1CCCC(=O)N1C2)NCCC1=CCCCC1 (some centres undefined) | -12%
COc1ccc(NC(=O)N[C@H]2C[C@@H](c3nc(-c4ccc(F)cc4)no3)N(C)C2)cc1 | i
CCOc1ccc(NC(=O)c2c(NC(=O)c3ccccc3F)sc3c2CCC3)cc1 | i
COc1ccc(C(=O)NC2CCCN(c3cc(-c4ccccc4)[nH]n3)C2)cc1OC (centres undefined) | -19%
CCOC(=O)c1ccccc1NC(=O)N(Cc1ccc(C)cc1)Cc1cccn1-c1nnc(N2CCCC2=O)s1 | -19%
CN1C(=O)CC(C(=O)O)C12CCN(Cc1nn(C)c3cccc(Cl)c13)CC2 (centres undefined) | 1%
O=C(NCC1Cn2cccc2C(=O)N1Cc1ccccc1)c1ccncc1 (centres undefined) | -7%
COc1ccc(-n2cc(-c3ccccc3)c3c(SC(C)C(C)=O)ncnc32)cc1 (centres undefined) | 8%
O=C(NCCCc1ccccc1)C1CN(Cc2ccccc2)C(=O)N1 (centres undefined) | 7%[44.1 µM]
CCOc1cccc(-c2noc(-c3nnn4c3COC(c3ccc(Cl)cc3)C4)n2)c1 (centres undefined) | -16%
COc1cc(OC)c(OC)cc1CN1CCc2nc(N3CCN(c4ncccn4)CC3)ncc2C1 | 7.9µM*
O=C(O)c1ccc(NCc2nc3c(n2Cc2ccccc2)C(=O)N(Cc2cccc(Cl)c2)CCN3)cc1 | -1%
Cc1ccc(Cc2c(C)nc3nc(SCC(=O)NC(C)c4ccccc4)nn3c2C)cc1 (centres undefined) | 10%
O=C(c1ccn[nH]1)N1CCC(c2nc(CCOCC3CCOCC3)no2)C1 (centres undefined) | 23%
Cc1noc(C)c1CC(=O)N1CCCC1c1nc(C2CCOCC2)no1 (centres undefined) | 33%
O=C(COc1ccc(-c2nnc3n2CCCC3)cc1)Nc1ccc(F)cc1 | 5.6µM*
SMILES | Pf Dd2 inh
CCn1cnnc1-c1nn(C)c2c1CN(C(=O)c1nn(C)c3ccccc13)CC2 | -28%
CNC(=O)[C@H]1C[C@H](Oc2cccnc2)CN1S(=O)(=O)c1ccccc1 | -16%
CC(C)(C)c1noc(-c2nnn3c2COC(c2ccc(F)cc2)C3)n1 (centres undefined) | i
CCc1ccccc1NC(c1nnc(-c2cccc(F)c2)o1)c1ccc(F)cc1Cl (centres undefined) | 13µM*
COc1ccc(C(=O)NCC(c2ccc3c(c2)OCO3)N2CCOCC2)cc1 (centres undefined) | 48%
CNC(=O)[C@@H]1CN(C(=O)c2cnn(C)c2)C[C@H]1COC | -1%
COCCN1C(=O)c2ccccc2C(C(=O)Nc2ccccc2O)C12CCCC2 (centres undefined) | i
O=[S+]([O-])(c1ccccc1)N1CCC2(CC(c3cccc(C(F)(F)F)c3)=NO2)C1 (centres undefined) | -23%
Cc1cc(NC(=O)N2CCCC(Cn3cnc4cccnc43)C2)ccc1Br (centres undefined) | 8.9µM*
COc1nccc(N2CCC(CC(=O)NCc3ccccc3F)CC2)n1 | -24%
Nc1nc(C2CC(NC(=O)c3ccc(CO)cc3)C2)cc(=O)[nH]1 (centres undefined) | -11%
